Most compounds without a hit are left out; they make up all but 4.5% or so of the library.
Rtt109 HAT inh – inhibitors of C. albicans Rtt109/Vps75 HAT, primary screen, biochemical, ThioGlo CoA-SH fluorescence, plate reader | Histone acetyltransferase RTT109 (Candida albicans (strain SC5314 / ATCC MYA-2876)), … | purified Rtt109/Vps75, 4 h | inhibition, % at 34.9 µM | 330,000 compounds, 0.16% hits | AID 540336, 2011;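 active = inhibition of at least 50% in every replicate; inconclusive = best replicate reaches 50% inhibition but some replicates fall short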
HDAC3 inh – HDAC3 deacetylase inhibitors, primary screen, biochemical, fluorescence, cell-free homogeneous; Histone deacetylase 3 (Homo sapiens), O15379; inhibition, % at 8.3 µM; recombinant HDAC3, fluorogenic peptide/trypsin coupled; 320,000 compounds, 0.15% hits; in the data active = inhibition above about 26%, passing the limit was not always enough; inconclusive = no clear call, values can overlap the other calls
ALR H2O2 inh – inhibitors of human ALR sulfhydryl oxidase, primary screen, biochemical, H2O2 detection, HRP-luminol luminescence, single point; 290,000 compounds, 3.8% hits; inhibition, % (test concentration not listed); FAD-linked sulfhydryl oxidase ALR (Homo sapiens), P55789; purified ALR, DTT oxidation;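 active = mean replicate inhibition above about 79%, with every replicate also reaching it, limit read from the data; inconclusive = only one of the two criteria met; inactive = mean below limit and not every replicate reaching it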
GRK2 aptamer HTS – compounds blocking aptamer binding on GRK2 – biochemical, human GRK2, bead flow cytometry, HTS, primary screen | Beta-adrenergic receptor kinase 1 (Homo sapiens), P25098 | FAM-aptamer displacement from GRK2 | inhibition of aptamer binding, % at 10 µM | 330,000 compounds, 0.59% hits | AID 488847, 2010;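 active = inhibition of aptamer binding above 40%, roughly 3 SD of noise, on plates passing a quality check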;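 also: median bead fluorescence of bound FAM aptamer so fluorescent compounds give negative values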
Efflux pump inh – inhibitors of Candida efflux pumps in yeast, primary screen, S. cerevisiae, Nile Red, multiplex | 330,000 compounds, 0.44% hits | inhibition, % at 10 µM | AID 485275, 2010 | S. cerevisiae Candida pump triplex;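 active = plate passing quality check with inhibition over a set limit, or well fluorescence over plate mean plus 4 SD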;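 also: Nile Red retained in pooled yeast measured as flow cytometry median fluorescence; 0% = buffer negative control and 100% = Enniatin B positive control; higher means more Nile Red kept so more efflux inhibition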
Rce1 inh – yeast Rce1p protease inhibitors, primary screen, biochemical, fluorescence, cell-free homogeneous; 290,000 compounds, 0.27% hits; calls only; CAAX prenyl protease 2 (Saccharomyces cerevisiae (strain ATCC 204508 / S288c)), Q03530; yeast membranes, quenched prenylated peptide cleavage fluorescence;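 active = fall in fluorescence gain of 50% or more versus controls, with final raw signal at or below 3038400; inconclusive = same 50% fall but final raw signal above 3038400; inactive = fall in fluorescence gain under 50%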;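 also: plate controls were neutral control wells for no effect and wells lacking membranes for full effect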
Target sequence (Q03530 whole entry, looked up): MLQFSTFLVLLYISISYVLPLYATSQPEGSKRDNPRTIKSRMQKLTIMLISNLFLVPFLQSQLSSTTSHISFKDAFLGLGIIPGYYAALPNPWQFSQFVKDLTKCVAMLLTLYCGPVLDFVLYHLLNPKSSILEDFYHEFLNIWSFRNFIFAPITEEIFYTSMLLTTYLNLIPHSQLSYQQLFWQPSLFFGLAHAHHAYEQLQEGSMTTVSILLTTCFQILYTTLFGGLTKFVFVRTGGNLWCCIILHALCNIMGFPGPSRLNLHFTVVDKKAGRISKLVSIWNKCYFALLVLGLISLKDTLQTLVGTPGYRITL
Starred values were filed as active, the others as inactive; i = inactive; ? = inconclusive; nt = no result given; + = active, no number.

SMILES	Rtt109 HAT inh	HDAC3 inh	ALR H2O2 inh	GRK2 aptamer HTS	Efflux pump inh	Rce1 inh
Cc1cc(=O)[nH]c2ccc(S(=O)(=O)Nc3ccc(O)cc3)cc12	1	4	99*	2	0	i
CC(=O)OCC1O[C@@H](O[C@@H]2C[C@H]3C(C)(C)[C@H](OC(C)=O)CC[C@]3(C)[C@H]3CC[C@]45C[C@]4(CC[C@H]5[C@@H](C)C[C@@H](O)[C@H](O)C(C)(C)O)[C@@]32C)[C@H](O)[C@@H](O)[C@@H]1O (stereo partly drawn)	nt	42*	-63	0	0	i
CC(NC(=O)C(=O)N1CCCCC1)C(c1cccs1)N1CCN(Cc2ccccc2)CC1 (stereo not drawn)	-1	-16	1	0	0	i
COCCCNC(=O)C(=O)NC1CCCCCC1	-5	-3	-2	1	0	i
COc1ccc(/C=C/C(=O)NC(=S)NNC(=O)c2ccco2)cc1OC	16	3	85*	0	0	i
COc1ccc(CNC(=O)CN2CCN(c3ccccc3)CC2)cc1	-2	2	nt	0	0	i
C=CCC[C@H](Cc1ccc(F)cc1)C(=O)OC[C@H](Cc1c[nH]c2ccccc12)NC(=O)[C@@H](CC=C)CC(=O)N(CCO)Cc1ccccc1	1	-4	4	11	2	nt
Cc1ccc2c(CN3CCC(C(N)=O)CC3)cc(=O)oc2c1C	-6	-5	95*	0	0	nt
CCOC(=O)/C(C)=N/Nc1nc(-c2ccc(NC(C)=O)cc2)cs1	nt	-3	99*	1	0	i
CCn1c(SCC(=O)Nc2cc(C)on2)nnc1-c1cccc(C)c1	-6	-6	0	0	0	i
NC(=O)C1CCN(c2oc(-c3ccccc3)nc2S(=O)(=O)c2ccc(Br)cc2)CC1	1	-3	0	0	0	nt
CN1CN(C)c2cccc3cccc1c23	-4	-43	98*	0	0	i
Cc1ccc(C(=O)NCC(=O)NCC(=O)OCC(=O)c2cccs2)cc1	6	2	-15	3	0	i
N#Cc1c(-c2ccccc2)nc(SCC(=O)N2c3ccccc3Sc3ccccc32)[nH]c1=O	58*	4	nt	1	0	i
COc1cc(C=NNC(=O)c2ccccc2-n2cccc2)ccc1O	0	2	99*	3	0	nt
N#C/C(=C\c1cc(O)c(O)c(O)c1)C(N)=O	-3	4	99*	0	0	i
Cc1cccc(C(=O)N2CCCC(N3CCN(c4ccc(F)cc4)CC3)C2)n1 (stereo not drawn)	5	5	99*	1	0	i
COc1ccc(Br)cc1CSC(=N)N	-13	1	99*	0	0	i
CCC(C)Nc1nc2c(c(=O)[nH]c(=O)n2C)n1CCOc1ccccc1 (stereo not drawn)	-5	nt	98*	1	0	i
COc1ccc(CCNc2ncnc3c2nnn3Cc2ccccc2)cc1OC	2	3	nt	0	0	i
Cc1noc2ncnc(Sc3ccc(Br)cc3)c12	-2	2	99*	0	0	i
N#C/C(=N\Nc1ccccc1)C(N)=S	?	7	92*	0	0	i
CC(=O)[C@@]1(O)[C@H](C)CC2C3CC=C4CC(OP(=O)(O)O)CC[C@]4(C)C3CC[C@@]21C (stereo partly drawn)	2	-3	-20	0	0	i
Cc1nnc(SC(C)C#N)n1-c1ccccc1 (stereo not drawn)	-20	4	-13	0	0	i
CC(=O)Nc1ccc(SC[C@H](Cc2ccccc2)N2CC[C@@H](C(C)(C)C)CCC2=O)cc1	21	0	99*	10	0	nt
COc1cc(/C=N/NC(=O)C2=NNC(=O)C2C)ccc1O (stereo not drawn)	-10	4	98*	0	0	i
CC1CC(C)CN(C(=O)c2ccc3c(c2)OCCO3)C1 (stereo not drawn)	1	1	-5	0	0	nt
COC(=O)c1cn(Cc2ccccn2)c(=O)c2ccccc12	5	-2	-8	3	0	i
C=CCOc1c(Br)cc(/C=N/Nc2ccc(C(=O)O)cc2)cc1OCC	9	2	97*	0	0	i
